Source: PubChem BioAssay
An excerpt weighted towards active compounds, which were near 10% of everything screened.
BAZ2B inh: qHTS Assay for Inhibitors of BAZ2B; 360,000 tested, 4.4% active; Bromodomain adjacent to zinc finger domain protein 2B (Homo sapiens), Q9UIF8; AlphaScreen BAZ2B-H3K14Ac peptide displacement; Potency, µM (titrated, usually from 114 µM), usual class: inhibitors; further: nearly all actives have a fitted effect of over 60% in size
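BAZ2B (50 nM) with biotin-H3(5-23)K14Ac peptide (50 nM) in PBS pH 7.4, 0.01% Tween-20, preformed 30 min, then compound 30 min at room temperature; top concentration 110uM. AlphaScreen streptavidin donor/nickel chelate acceptor beads (10 ug/mL final), 20 min dark, signal read.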
CtBP-E1A blk: qHTS Assay for Inhibitors of the CtBP/E1A Interaction. AlphaScreen GST-E1A/His-CtBP binding, 1536-well; active compounds read low. 340,000 tested, 0.49% active. activity change, % (test concentration not listed); in the data active means activity change below about -65%; inconclusive means mostly about -30% to -63%
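In 5 uL wells, 23 nL compound meets equimolar GST-E1A and His-CtBP (5X stock 125 nM each) for 2 h, 37 °C. Beads (5X, 50 ug/mL) then 1 h, 37 °C, dark.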
HP1b chromo inh: HTS for Inhibitors of HP1-beta Chromodomain Interactions with Methylated Histone Tails; Chromobox protein homolog 1 (Homo sapiens), P83916; AlphaScreen HP1-beta / biotin-H3K9me3 peptide binding; Potency, µM (doses to about 114 µM), usual class: inhibitors; 390,000 tested, 0.56% active; AID 540317, 2011; further: nearly all actives have a fitted effect of over 70% in size
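HP1-beta protein (50 nM final) preincubated 30 min at room temperature with biotinylated H3(1-18)K9me3 peptide (50 nM) in PBS pH 7.4, 0.01% Tween-20, then compound added for 30 min. AlphaScreen streptavidin donor/nickel chelate acceptor beads (10 ug/mL final), 30 min dark, luminescence read.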
Six1-Eya2 inh: qHTS Assay for Inhibitors of the Six1/Eya2 Interaction | AlphaScreen GST-Six1/His-Eya2 binding, biochemical; active compounds read low | Homeobox protein SIX1 (Homo sapiens) + Protein phosphatase EYA2 (Homo sapiens), … | 360,000 tested, 0.56% active | activity change, % (no concentration beside the values); in the data active means activity change below about -65%; inconclusive means mostly about -30% to -63%
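Compounds are tested against tagged Six1 and Eya2 proteins bridged by glutathione donor and nickel acceptor beads; after a one-hour incubation at 37 °C without light, AlphaScreen emission is recorded.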
G9a block: qHTS Assay for Inhibitors of Histone Lysine Methyltransferase G9a. AID 504332, 2011. Potency, µM (highest dose often 102 µM), usual class: inhibitors. 350,000 tested, 8.8% active. G9a H3K9 monomethylation, AlphaScreen, 2 h; further: nearly all actives have a fitted effect of over 75% in size
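Using a bead-based AlphaScreen, monomethylated H3K9 product from 2 h room-temperature reactions (G9a 20 nM, peptide 500 nM, SAM 20 uM) was detected with 0.5 ug/mL rabbit anti-H3K9me1 antibody.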
JMJD2A Tudor inh: qHTS Assay for Inhibitors of JMJD2A-Tudor Domain; 390,000 tested, 4.4% active; AlphaScreen JMJD2A-Tudor / H3K4me3 peptide binding; AID 504339, 2011; Potency, µM (highest dose often 114 µM), most hits filed as inhibitors; further: nearly all actives have a fitted effect of over 50% in size
Target sequence (O75164 whole entry, looked up, the tested form may be a part): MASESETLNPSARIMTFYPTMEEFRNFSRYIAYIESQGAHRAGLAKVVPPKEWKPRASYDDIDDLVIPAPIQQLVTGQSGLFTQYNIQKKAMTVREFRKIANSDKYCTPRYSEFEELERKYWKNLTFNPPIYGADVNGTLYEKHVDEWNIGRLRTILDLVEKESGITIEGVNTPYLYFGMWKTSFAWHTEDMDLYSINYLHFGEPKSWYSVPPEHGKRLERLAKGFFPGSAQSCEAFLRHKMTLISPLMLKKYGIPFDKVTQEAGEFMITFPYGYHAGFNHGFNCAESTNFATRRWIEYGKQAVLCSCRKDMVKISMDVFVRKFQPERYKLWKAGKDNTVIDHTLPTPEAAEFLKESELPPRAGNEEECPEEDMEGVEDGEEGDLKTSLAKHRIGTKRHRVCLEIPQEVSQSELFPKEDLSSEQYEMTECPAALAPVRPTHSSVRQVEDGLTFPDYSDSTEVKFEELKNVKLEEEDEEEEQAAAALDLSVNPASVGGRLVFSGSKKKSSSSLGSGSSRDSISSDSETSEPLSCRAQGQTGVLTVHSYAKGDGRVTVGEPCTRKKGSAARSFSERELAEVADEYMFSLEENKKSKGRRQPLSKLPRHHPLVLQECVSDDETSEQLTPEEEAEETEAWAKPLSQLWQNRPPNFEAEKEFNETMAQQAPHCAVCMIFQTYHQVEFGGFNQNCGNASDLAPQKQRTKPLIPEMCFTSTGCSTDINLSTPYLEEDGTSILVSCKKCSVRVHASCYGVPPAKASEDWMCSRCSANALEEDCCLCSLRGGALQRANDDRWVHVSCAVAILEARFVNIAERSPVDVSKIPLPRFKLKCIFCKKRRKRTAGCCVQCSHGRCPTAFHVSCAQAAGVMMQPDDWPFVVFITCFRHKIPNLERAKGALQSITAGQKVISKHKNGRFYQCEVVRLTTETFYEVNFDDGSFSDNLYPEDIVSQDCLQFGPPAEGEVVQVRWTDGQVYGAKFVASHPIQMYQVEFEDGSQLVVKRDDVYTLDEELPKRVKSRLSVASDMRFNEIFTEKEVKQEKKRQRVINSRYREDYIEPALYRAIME
Numbers stand for hits; – = inactive; ? = inconclusive; · = no result given; [ ] = dose if it differs, or a comment. Unless noted, the call rests on the fitted dose curve; in most records, active means well fitted inhibition curve with a large enough effect; inconclusive means small, poorly fitted or top-dose-only effect; inactive means no such curve, though single readings can be large or run the other way.

SMILES	BAZ2B inh	CtBP-E1A blk	HP1b chromo inh	Six1-Eya2 inh	G9a block	JMJD2A Tudor inh
CC(C)(C)OC(=O)N1CCC(c2c(C(=O)NCCN3CCc4ccccc4C3)cnn2-c2ccc(F)cc2)CC1	–	·	–	·	–	–
CC(=O)c1ccc(-c2c(C3C4C=CCC(C)C4C(=O)N3Cc3ccccc3)ccc3ccccc23)cc1 (configuration not stated)	·	·	–	·	·	–
O=C1C=C(N2CCOCC2)C2(CCCCC2)O1	?	–	–	–	45µM	–
COc1cc2c(cc1OC)C1O[C@](CCCCN3C(=O)c4ccccc4C3=O)(C2)Oc2c1c(=O)oc1ccc(F)cc21	8.91µM	·	·	·	?	·
Cn1c(=O)c(-c2cc(=O)[nH][nH]2)c(O)c2ccccc21	56.2µM	–	–	–	–	35.5µM
N#CC1=C(S)N(c2ccc(F)cc2)C(c2cccs2)NC1=O (configuration not stated)	–	–	–	–	15.8µM	–
CCCN(CCO)Cc1ccc(F)c(Br)c1	79µM	–	?	–	16µM	14µM
COc1ccc2[nH]c3c(=O)n(CCCCC(=O)N4CCCC4)c(=S)[nH]c3c2c1	–	–	–	–	2.2µM	3.5µM
Cc1ccccc1C(=O)Nc1ccc2nc(Nc3cccc(C(F)(F)F)c3)cc(C)c2c1	–	·	–	·	–	–
CC(c1ccccc1)N1C(=O)CC(Sc2ncccc2C(=O)O)C1=O (configuration not stated)	–	–	–	–	22µM	–
COc1ccc(C(CNS(=O)(=O)c2cccc(F)c2)N2CCCC2)cc1 (configuration not stated)	·	–	–	–	·	–
COc1ccc(CCNC(=O)C(C)n2nc(C)c3sc4ccccc4c3c2=O)cc1OC (configuration not stated)	–	·	–	·	–	–
COc1ccc(-c2oc3ncn4nc(COc5cccc(C)c5C)nc4c3c2-c2ccc(OC)cc2)cc1	–	·	–	·	–	–
COC(=O)c1ccc([C@H]2Nc3ccc(S(=O)(=O)Nc4ccc(F)cc4)cc3[C@H]3C=CC[C@H]32)cc1	?	·	–	·	5.6µM	?
CCCn1[nH]cc(SC)c(=O)c1=O	?	–	–	–	?	25.1µM
COc1cccc(-c2nc(S(=O)(=O)c3ccc(C)cc3)c(N3CCCCC3)o2)c1	–	·	–	·	?	–
CCN(C(=O)COC(=O)/C=C/c1c(C)nn(-c2ccccc2)c1C)C1CCS(=O)(=O)C1 (configuration not stated)	–	-71	–	–	–	–
Cc1ccc(C)c(CNC(=O)c2cnc3sc(N4CCCC4)nn3c2=O)c1	–	·	–	·	–	–
Cc1ccc(S(=O)(=O)c2nc(-c3ccccc3)oc2NCc2cccnc2)cc1	?	–	–	–	50µM	?
CCc1ccc(NC(=O)CSc2nc3ccccc3nc2Cc2ccccc2OC)cc1	–	·	–	·	–	–
CCCC(=O)Nc1cccc(-c2cn3c(C)csc3n2)c1	–	·	–	·	–	–
Cc1cc(C(=O)CCl)c(C)n1-c1cccc(S(=O)(=O)N2CCOCC2)c1	?	-91.4	–	-68.5	?	–
O=C(Nc1cc(Cl)ccc1Cl)c1noc2c1CCCC2	–	–	–	–	–[12.7 µM]	–
O=C(CS(=O)(=O)c1cccc2nsnc12)Nc1cc(F)ccc1F	–	·	–	·	–	–
CCn1ccc2cc(S(=O)(=O)N3CCC(C(=O)NCc4ccc(F)cc4)CC3)ccc21	–	·	–	·	–	–
SMILES	BAZ2B inh	CtBP-E1A blk	HP1b chromo inh	Six1-Eya2 inh	G9a block	JMJD2A Tudor inh
CC1(C)OC2OC(C(=O)N/N=C/c3cc(Br)ccc3O)C3OC(C)(C)OC3C2O1 (configuration not stated)	–	-89.7	–	-82.4	–	?
COc1ccccc1NC(=O)CSc1nnc2c3ccccc3n(C(C)C)c2n1	–	·	–	·	–	–
CCn1c(SCc2nc3scc(-c4ccccc4)c3c(=O)[nH]2)nnc1-c1ccc(Cl)cc1	–	–	–	–	–	–
CC(C)C[C@@H](CNCC(=O)[C@H](CC(C)C)NC(=O)c1[nH]cnc1C(=O)N[C@@H](C)CN)NC(=O)c1nc[nH]c1C(=O)N[C@@H](CC(=O)O)C(=O)O	·	–	–	–	·	50.1µM
Cc1nc2nc(CNC(=O)c3cccc(F)c3)nn2c(C)c1CCC(=O)Nc1cccc(Cl)c1	–	·	–	·	–	–
Cc1ccc(CNC(=O)C(=O)Nc2nccs2)cc1	?	·	–	–	17.8µM	–
COc1ccc(CCNC(=O)CS(=O)(=O)c2cn(CC(=O)N(C(C)C)C(C)C)c3ccccc23)cc1OC	–	–	–	–	–	–
O=S(=O)(c1cccc(-c2n[nH]c(=S)n2C2CCCC2)c1)N1CCOCC1	·	–	–	–	10µM	3.98µM
COc1ccc(CNS(=O)(=O)c2ccc3c(c2)C(C)(C)C(=O)N3C)cc1OC	–	·	–	·	–	–
c1ccc(CSc2nnc(-c3ccco3)n2Cc2ccco2)cc1	?	–	–	–	50µM	–
COc1ccc(CNC(=O)Cn2cc(C(F)(F)F)ccc2=O)cc1	–	–	–	–	50.1µM	–
COc1ccccc1C1NC=C([N+](=O)[O-])C=C1[N+](=O)[O-] (configuration not stated)	45µM	–	?	–	3.5µM	?
CCOC(=O)c1c(/N=C/c2cc(OC)cc([N+](=O)[O-])c2O)sc(C)c1C	50µM	–	?	–	20µM	?
Nc1[nH]c(=S)[nH]c(=O)c1-c1ccccc1	–	–	–	–	?	35µM
Cc1ccc(/C=C/c2nc3ccccc3[nH]2)o1	–	–	?	–	11µM	50µM
COc1ccc(OCc2ccc(-c3nc(C#N)c(NCc4cccnc4)o3)o2)cc1	18µM	·	–	·	13µM	32µM
CCN(CC)CCN1C(=O)C(=O)/C(=C(/O)c2ccc3c(c2)CC(C)O3)C1c1ccc(OC)cc1 (configuration not stated)	–	–	–	–	50µM	?
Cc1ccccc1C(=O)NCC(=O)NNC(=S)NC(=O)c1ccccc1C	–	–	–	–	10µM	?
Cc1ccnc(Nc2nc(-c3sc(C)nc3C)cs2)c1	·	–	?	–	·	79µM
COc1ccc(OC)c(CC(=O)Nc2ccc3c(c2)CCC3)c1	–	–	–	–	–	–
COC(=O)c1ccccc1NC(=O)CCCn1nc(C)c2sc3ccccc3c2c1=O	–	·	–	·	–	–
COc1cc(Cl)c(C)cc1N1C(=O)CN(Cc2ccccc2)C1=S	–	·	–	–	35µM	–
Nc1c(C(=O)Nc2ccc(F)cc2)sc2nc(-c3ccco3)ccc12	–	–	–	–	40µM	–
